Assay [1] relates to Human papillomavirus type 1a protein E7 (residues 44-93). The experiment in a line: small molecules binding HPV E7 44-93 – biochemical, small-molecule microarray, residues 44-93, 635 nm fluorescence, primary screen (AID 1108).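 Note: E7 fragment applied at 1 µg/mL in TBST for 1 h at 4 C; score combines spot fluorescence with its signal to noise ratio.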 As to conditions: fluorescence 635 nm, higher = more signal.
Assay [2] in a line: hepatitis C replication reporter changes, two-sided – Huh7 cells, luciferase reporter, HCV replication inhibitor project, primary screen (AID 1109).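 Note: huh7 hepatoma cells harbouring a luciferase neomycin HCV replicon reporter; luciferase luminescence as measure of HCV replicon replication; test concentration not given here.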 As to conditions: Huh7 HCV replicon luciferase reporter, 48 h; higher = more signal.
Assay [3] deals with Left-right determination factor 2 (Homo sapiens) (UniProt O00292). The experiment in a line: small molecules binding LEFTY2 protein – biochemical, small-molecule microarray, 635 nm fluorescence scan, primary screen (AID 1110). As to conditions: higher = more signal.
Left-right determination factor 2 (Homo sapiens), sequence (O00292 whole entry, looked up): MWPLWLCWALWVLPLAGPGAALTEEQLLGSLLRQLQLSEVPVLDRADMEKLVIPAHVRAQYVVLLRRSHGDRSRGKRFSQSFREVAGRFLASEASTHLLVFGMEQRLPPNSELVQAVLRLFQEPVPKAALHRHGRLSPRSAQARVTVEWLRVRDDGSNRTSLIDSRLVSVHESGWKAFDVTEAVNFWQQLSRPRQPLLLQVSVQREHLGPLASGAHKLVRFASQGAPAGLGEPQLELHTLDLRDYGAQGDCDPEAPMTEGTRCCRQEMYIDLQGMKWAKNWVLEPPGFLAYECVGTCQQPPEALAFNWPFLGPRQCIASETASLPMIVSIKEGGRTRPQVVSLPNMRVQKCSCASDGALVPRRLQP
The target of assay [4] is Calmodulin-1 (Homo sapiens) (UniProt P0DP23). Kind of assay: small molecules binding calmodulin-1 with EGTA – biochemical, small-molecule microarray, Cy5-labelled CALM1, profiling panel (AID 1111).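 Note: labelled calmodulin applied in Tris saline Tween buffer holding calcium plus EGTA and DTT.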 As to conditions: Cy5-CALM1 binding fluorescence, higher = more signal.
For assay [5] the target is unchanged. Kind of assay: small molecules binding Ca-loaded calmodulin-1 – biochemical, small-molecule microarray, Cy5-labelled CALM1, plus calcium, artefact control for SMM control-protein annotation, profiling panel (AID 1112).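 Note: score merges spot fluorescence with signal to noise from triplicate slides.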 As to conditions: Cy5-CALM1 binding fluorescence, higher = more signal.
The nature of assay [6]: probe aWnt5a binding to arrayed compounds – biochemical, biotinylated probe, 635/667 nm fluorescence, primary screen (AID 1113).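 Note: score merges 667 nm fluorescence intensity with signal-to-noise per printed feature.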 As to conditions: small-molecule microarray, higher = more signal.
The nature of assay [7]: probe aShh binding to arrayed compounds – biochemical, biotinylated probe, 635/667 nm fluorescence, primary screen (AID 1114).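 Note: probe is biotin-labelled aShh protein from a stem cell growth factor screen; measures binding of labelled protein to compounds printed on the slide; score merges feature fluorescence at 667 nm with signal-to-noise.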 As to conditions: small-molecule microarray, higher = more signal.
Assay [8] is described as follows: probe aNog binding to arrayed compounds – biochemical, biotinylated probe, 635/667 nm fluorescence, primary screen (AID 1115).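 Note: probe is biotinylated aNog protein used at 0.15 µg/mL for 1 h at 4 C; z-score combines 667 nm fluorescence of each spot with its signal to noise.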 As to conditions: small-molecule microarray, higher = more signal.
In assay [9] the target is Torsin-1A-interacting protein 1 (Homo sapiens) (UniProt Q5JTV8). Kind of assay: compound microarray binding of lysate hLAP1 – cell lysate, small-molecule microarray, COS7 lysate, 635/667 nm fluorescence, primary screen (AID 1116). As to conditions: 635 nm fluorescence, higher = more signal.
Torsin-1A-interacting protein 1 (Homo sapiens), sequence (Q5JTV8 whole entry, looked up): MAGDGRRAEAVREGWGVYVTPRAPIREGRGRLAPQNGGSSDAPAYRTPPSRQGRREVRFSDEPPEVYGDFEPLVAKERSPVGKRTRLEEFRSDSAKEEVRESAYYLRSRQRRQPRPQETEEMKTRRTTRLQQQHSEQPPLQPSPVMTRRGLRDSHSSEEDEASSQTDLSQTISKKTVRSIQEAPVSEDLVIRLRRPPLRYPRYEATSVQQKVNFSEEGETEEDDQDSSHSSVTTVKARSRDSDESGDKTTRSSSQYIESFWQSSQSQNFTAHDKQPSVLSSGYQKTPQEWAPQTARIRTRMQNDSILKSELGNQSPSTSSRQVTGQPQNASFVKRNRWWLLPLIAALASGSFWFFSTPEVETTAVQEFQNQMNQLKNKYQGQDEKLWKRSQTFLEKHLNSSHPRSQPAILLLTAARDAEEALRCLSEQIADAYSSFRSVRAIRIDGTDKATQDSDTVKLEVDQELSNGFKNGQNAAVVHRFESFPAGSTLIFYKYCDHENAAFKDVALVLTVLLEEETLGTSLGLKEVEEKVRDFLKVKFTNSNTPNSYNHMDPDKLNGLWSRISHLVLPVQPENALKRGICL
Assay [10] concerns the target Alpha-bungarotoxin (Bungarus multicinctus) (UniProt P60615). Kind of assay: compounds binding labelled alpha-BTX control protein – biochemical, small-molecule microarray, Alexa647 label, 635/667 nm fluorescence, artefact control for SMM control protein annotation, profiling panel (AID 1117). As to conditions: alpha-BTX-A647 binding fluorescence, higher = more signal.
The target in another assay is Albumin (Bos taurus) (UniProt P02769). The experiment in a line: compounds binding labelled BSA control protein – biochemical, small-molecule microarray, Alexa647 label, 635/667 nm fluorescence, artefact control for SMM control protein annotation, profiling panel (AID 1118).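 Note: score merges 667 nm emission intensity and signal-to-noise per printed compound spot.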 As to conditions: BSA-A647 binding, fluorescence 635 nm, higher = more signal.
Albumin (Bos taurus), sequence (P02769 whole entry, looked up): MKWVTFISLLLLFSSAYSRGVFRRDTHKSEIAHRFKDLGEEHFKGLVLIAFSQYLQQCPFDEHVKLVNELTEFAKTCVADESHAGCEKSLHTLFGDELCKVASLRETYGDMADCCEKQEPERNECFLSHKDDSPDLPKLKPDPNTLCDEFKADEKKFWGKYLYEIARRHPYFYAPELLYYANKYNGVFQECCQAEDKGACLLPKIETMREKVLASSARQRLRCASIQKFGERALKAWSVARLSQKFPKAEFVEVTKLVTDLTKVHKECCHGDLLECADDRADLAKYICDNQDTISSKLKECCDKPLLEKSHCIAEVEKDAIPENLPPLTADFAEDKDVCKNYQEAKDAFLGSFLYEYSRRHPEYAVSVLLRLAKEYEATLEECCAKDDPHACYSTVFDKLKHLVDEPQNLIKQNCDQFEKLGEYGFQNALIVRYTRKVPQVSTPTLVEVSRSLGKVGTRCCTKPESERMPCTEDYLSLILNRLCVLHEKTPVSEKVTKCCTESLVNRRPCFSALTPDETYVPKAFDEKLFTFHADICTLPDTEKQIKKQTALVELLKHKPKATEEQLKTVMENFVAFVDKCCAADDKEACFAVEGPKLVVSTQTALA
Assay [11] can be described thus: probe aXIP binding to arrayed compounds – biochemical, NeuroSMM set, 635/667 nm fluorescence, primary screen (AID 1119).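 Note: probe is the protein aXip251-270 applied at 1 µg/mL to compound-printed slides; binding of probe to printed compounds measured as 667 nm fluorescence plus signal to noise.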 As to conditions: small-molecule microarray, higher = more signal, called active from +8 up or from −8 down.
Assay [12] can be described thus: probe aNOTCH3 binding on compound microarray – biochemical, small-molecule microarray, 635/667 nm fluorescence, primary screen (AID 1120).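 Note: probe is a biotin-tagged antibody raised against NOTCH3 rather than NOTCH3 protein; score merges spot fluorescence near 667 nm with spot signal to noise.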 As to conditions: higher = more signal.
Assay [13] in a line: probe aNOTCH2 binding on compound microarray – biochemical, small-molecule microarray, 635/667 nm fluorescence, primary screen (AID 1121).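 Note: score merges feature fluorescence read at 667 nm with its signal to noise.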 As to conditions: higher = more signal.
In assay [14] the target is Carbonic anhydrase 2 (Homo sapiens) (UniProt P00918). Kind of assay: compounds binding carbonic anhydrase 2 – biochemical, small-molecule microarray, Alexa647-labelled CAII, profiling panel (AID 1122). As to conditions: CAII-A647 binding fluorescence, higher = more signal.
Assay [15] in a line: COS7 lysate on small-molecule microarray, probe aHis, 635 nm (AID 1123).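 Note: z-score combines 667nm fluorescence intensity with signal-to-noise per printed compound spot.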 As to conditions: COS7 cell lysate, fluorescence, higher = more signal.
The nature of assay [16]: probe aLAP1 signal on lysate-treated microarray – cell lysate, small-molecule microarray, COS7 lysate, primary screen (AID 1124).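 Note: lysate comes from COS7 cells expressing LAP1 and is applied at 0.3 µg/mL; score merges spot fluorescence near 667 nm with signal-to-noise over triplicate slides.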 As to conditions: probe aLAP1, fluorescence, higher = more signal.
The next assay has as its system Sam68 (KHDRBS1). The experiment in a line: compounds binding KHDRBS1 protein – biochemical, small-molecule microarray, 635 nm fluorescence, primary screen (AID 1125).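 Note: score merges 667 nm channel intensity with signal to noise over triplicate slides.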 As to conditions: higher = more signal.
The subject of assay [17] is Chordin-like protein 2 (CHRDL2). Kind of assay: compounds binding chordin-like 2 – biochemical, small-molecule microarray, 635 nm fluorescence, primary screen (AID 1126).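 Note: printed compound slides probed with Chrdl2 protein at 4 µg/mL for 1 h at 4 C; score merges 667 nm emission intensity with signal to noise over three replicate slides.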 As to conditions: fluorescence 635 nm, higher = more signal.
The target in assay [18] is Concanavalin-A (Canavalia ensiformis) (UniProt P02866). The experiment in a line: compounds binding concanavalin A lectin – biochemical, small-molecule microarray, Alexa647 label, 635 nm, artefact control for SMM control protein annotation, primary screen (AID 1127).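 Note: z combines 667 nm emission intensity with signal-to-noise across three replicate slides.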 As to conditions: ConA-A647 binding fluorescence, higher = more signal.
Concanavalin-A (Canavalia ensiformis), sequence (P02866 whole entry, looked up): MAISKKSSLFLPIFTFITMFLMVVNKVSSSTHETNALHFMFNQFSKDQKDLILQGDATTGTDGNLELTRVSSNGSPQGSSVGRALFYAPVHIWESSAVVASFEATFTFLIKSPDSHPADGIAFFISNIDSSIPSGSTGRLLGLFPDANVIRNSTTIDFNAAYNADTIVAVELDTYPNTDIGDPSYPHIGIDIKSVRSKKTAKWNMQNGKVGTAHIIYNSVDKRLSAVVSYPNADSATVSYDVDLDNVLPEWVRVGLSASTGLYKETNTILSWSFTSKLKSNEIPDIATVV

Molecules are shown by their SMILES. Calls of active or inactive are those of the source.

Alpha-bungarotoxin (Bungarus multicinctus), sequence (P60615 whole entry, looked up): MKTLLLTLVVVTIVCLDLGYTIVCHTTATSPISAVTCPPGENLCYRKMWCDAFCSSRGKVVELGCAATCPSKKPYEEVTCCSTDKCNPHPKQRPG

As to `CCOC(=O)C[C@H]1[C@H](OC(=O)Cc2ccc3c(c2)OCO3)[C@@H](NC(=O)c2ccc(-c3ccccc3)cc2)c2cc(OCCCO)ccc2N1C(=O)c1ccc2ccccc2n1`, the composite z-score was 0.226 in assay [1]; 0.445 in [3]; 0.284 in assay [4]; -0.788 in [5]; -0.0828 in [6]; -0.146 in assay [7]. Further, the composite z-score was -0.261 in assay [8]; 0.142 in assay [9]; 0.0797 in assay [10]; 0.238 with Albumin (Bos taurus); -0.112 in [12]; -0.182 in assay [13]. The composite z-score was determined as 0.0289 in assay [14]; 0.1 in assay [15]; 0.0968 in assay [16]; 0.202 with Sam68 (KHDRBS1); 0.415 in [17]; 0.643 in assay [18]. Further, the z-score in assay [2] was -1.37. For the same molecule, in assay [11], the composite Z-score is -0.549 (inactive).

Take `C=C(CCCC)C(=O)CC[C@@H](OC(=O)c1cccnc1)c1ccc(CO)o1`: the composite z-score is 0.94 in assay [1]; 0.654 in [3]; 0.916 in assay [4]; -1.3 in assay [5]; 0.0003 in [6]; -0.0035 in assay [7]. The composite z-score was -0.0333 in assay [8]; 0.387 in [9]; 0.781 in [10]; 0.477 with Albumin (Bos taurus); 0.205 in assay [12]; -0.127 in assay [13]. Further, the composite z-score worked out at 0.618 in assay [14]; 0.28 in [15]; 0.194 in [16]; 1.31 in the assay on Sam68 (KHDRBS1); 0.844 in assay [17]; 1.02 in assay [18]. Also, the z-score in [2] is -1.39. Moreover, the composite Z-score in [11] is -0.261 (inactive).

Regarding `C=CCN1C(=O)[C@]2(O[C@H](CCO)[C@@H]([Si](C)(C)c3ccc(OC)cc3)[C@@H]2C)c2cc(N3CCCCC3=O)ccc21`, the composite z-score in [1] is 1.44; in assay [3], 0.0651; in assay [4], 0.856; in assay [5], 0.352; in [6], -0.0977; in [7], 0.147. For the same molecule, the composite z-score in assay [8] was 0.431; in assay [9], 0.957; in assay [10] it was 1.19; with Albumin (Bos taurus), 0.694; in assay [12] it was 0.135; in assay [13], -0.106. Moreover, the composite z-score came out at 0.163 in assay [14]; 1.86 in assay [15]; 0.279 in assay [16]; 1.28 with Sam68 (KHDRBS1); 0.122 in assay [17]; 0.877 in [18]. The molecule also registered a z-score in assay [2] of -4.11. In assay [11], the composite Z-score was 0.801 (inactive).

For `COCCOC(=O)N1C(=O)[C@@]2(c3ccccc31)[C@H](c1ccc(O)cc1)N1[C@H](c3ccccc3)[C@H](c3ccccc3)OC(=O)[C@H]1[C@@H]2C(=O)NC[C@H](O)c1ccccc1`, the composite z-score in assay [1] was 0.01; in [3], 0.25; in [4] it was 1.34; in assay [5], 0.682; in assay [6], -0.0643; in assay [7], 0.289. For the same molecule, the composite z-score in assay [8] is 0.35; in [9], 0.261; in [10] it was 0.14; with Albumin (Bos taurus), 0.827; in [12], 0.0888; in assay [13], -0.0513. The composite z-score was 0.756 in assay [14]; 1.79 in [15]; 0.506 in assay [16]; 1.07 with Sam68 (KHDRBS1); -1.04 in assay [17]; 0.291 in assay [18]. For the same molecule, the z-score in assay [2] is -0.296. The composite Z-score in assay [11] was 0.442 (inactive).

As to `COCCOC(=O)N1C(=O)[C@@]2(c3cc(C#CCCO)ccc31)[C@H](C(=O)N1CCN(c3ncccn3)CC1)[C@H]1C(=O)O[C@H](c3ccccc3)[C@H](c3ccccc3)N1[C@@H]2c1ccccc1OCCO`, the composite z-score in [1] is 1.37; in assay [3] it was 0.56; in assay [4], 1.72; in assay [5] it was 0.55; in assay [6] it was -0.0614; in assay [7] it was -0.214. Further, the composite z-score in [8] is 0.207; in assay [9], 0.249; in assay [10], 0.64; in the assay with Albumin (Bos taurus), 0.922; in assay [12], 0.195; in [13] it was -0.134. The composite z-score amounted to 0.582 in assay [14]; 1.76 in assay [15]; 0.186 in assay [16]; 1.31 in the assay on Sam68 (KHDRBS1); 0.207 in assay [17]; 1.14 in [18]. The same molecule came in with a z-score in assay [2] of -1.86. Also, the composite Z-score in assay [11] was -0.07 (inactive).

Turning to `O=C1NC(=O)C2C1C=CC(C(O)Cc1ccccc1)N2Nc1ccc(Cl)cc1Cl` (stereo not given), the composite z-score is -1.97 in [1]; -1.29 in [3]; 1.73 in assay [4]; 0.634 in assay [5]; -0.0825 in assay [6]; 0.171 in assay [7]. Moreover, the composite z-score in assay [8] was 0.155; in assay [9] it was 0.588; in [10] it was 1.57; in the assay with Albumin (Bos taurus), 0.809; in [12], 0.198; in [13], -0.11. Also, the composite z-score in assay [14] was 0.803; in assay [15], 2.07; in assay [16] it was -0.226; with Sam68 (KHDRBS1) it was -1.18; in assay [17] it was -1.15; in [18], -0.652. In assay [2], this molecule displayed a z-score of 0.458. The composite Z-score in [11] was -0.082 (inactive).
